Holding throughout (experiment): Primary qHTS to identify gynecologic anti-cancer compounds using libraries of approved drugs and bioactive compounds (AID 1345084); note: nearly all actives have a fitted effect of over 55% in size
The test system of one assay is C33A. To be noted: Gynecologic cancer cell panel viability, ATPlite luminescence, 48 h; series mostly up to 57.5 µM. In outline: (§1)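 Five-point cytotoxicity, 48 h drug exposure at 37 C, 5% CO2, on cells seeded 16 h beforehand. ATP content read by ATPlite luminescence.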
The next assay concerns CASKI. To be noted: Gynecologic cancer cell panel viability, ATPlite luminescence, 48 h; series mostly up to 57.5 µM. In outline:
as §1

The subject of another assay is Es-2. To be noted: Gynecologic cancer cell panel viability, ATPlite luminescence, 48 h; series mostly up to 57.5 µM. In outline:
as §1

In a further assay the test system is HeLa. To be noted: Gynecologic cancer cell panel viability, ATPlite luminescence, 48 h; series mostly up to 57.5 µM. Summed up: as §1
The next assay relates to Hek293T. To be noted: Gynecologic cancer cell panel viability, ATPlite luminescence, 48 h, control line for the selectivity index; series mostly up to 57.5 µM. In outline:
as §1

For another assay, the system named is JEG-3. To be noted: Gynecologic cancer cell panel viability, ATPlite luminescence, 48 h; series mostly up to 57.5 µM. Summed up:
as §1

The test system of the next assay is OV90. To be noted: Gynecologic cancer cell panel viability, ATPlite luminescence, 48 h; series mostly up to 57.5 µM. Summed up:
as §1

Another assay has as its system PA-1. To be noted: Gynecologic cancer cell panel viability, ATPlite luminescence, 48 h; series mostly up to 57.5 µM. Summed up: as §1
A further assay has as its system SKOV3. To be noted: Gynecologic cancer cell panel viability, ATPlite luminescence, 48 h; series mostly up to 57.5 µM. In outline: as §1
The subject of another assay is Tov-21-G. To be noted: Gynecologic cancer cell panel viability, ATPlite luminescence, 48 h; series mostly up to 57.5 µM. Summed up:
as §1

The next assay relates to Tov112D. To be noted: Gynecologic cancer cell panel viability, ATPlite luminescence, 48 h; series mostly up to 57.5 µM. In outline: as §1

The results in this text go back to PubChem BioAssay (NCATS).

Records with an inconclusive call do not appear. A number with no mark means an inactive call. Calls of active or inactive are those of the source. Calls come from the whole dose curve; as a rule, active = well fitted cell-killing curve with a large enough effect; inconclusive = small, poorly fitted or top-dose-only effect, or effect the other way; inactive = flat fitted curve, though single readings scatter.
% is set by controls: 0 for no effect and ±100 for the full control effect; potency is the fitted concentration of half-maximal effect.

Consider `C[C@H](NC(c1cccc(C[P+](=O)O)c1)[C@H](C)O)c1ccc(Cl)c(Cl)c1` (stereo not given in full), for which the Potency result in the assay on C33A, in the assay with CASKI, with Es-2, in the assay with HeLa, in the assay with Hek293T and in the assay with JEG-3 was “inactive” throughout. For the same molecule, the Potency result in the assay with OV90, in the assay with PA-1, with SKOV3, in the assay with Tov-21-G and in the assay with Tov112D was “inactive” throughout.

In the case of `COc1ccc([C@H]2CNC(=O)C2)cc1OC1CCCC1`, the Potency result in the assay with C33A, in the assay on CASKI, in the assay on Es-2, with HeLa, in the assay with Hek293T and in the assay on JEG-3 was “inactive” each time. Further, the Potency result with OV90, with PA-1, with SKOV3, with Tov-21-G and with Tov112D was “inactive” each time.

For `Cc1cccc(C)c1-n1c(=O)c2cnc(Nc3ccc(N4CCN(C)CC4)cc3)nc2n2c3ccccc3nc12`, the Potency with C33A was 2.82 µM (active); with CASKI it was 14.1 µM (active); in the assay on Es-2, 3.55 µM (active); in the assay with HeLa, 6.31 µM (active); in the assay on Hek293T, 3.55 µM (active); in the assay on JEG-3, 12.6 µM (active). Also, the Potency was 12.6 µM (active) in the assay on OV90, 7.94 µM (active) in the assay on PA-1, 0.398 µM (active) in the assay with Tov-21-G and 8.91 µM (active) with Tov112D.

Consider `COc1cc([C@H]2c3cc(O)c(OC)cc3C[C@@H](CO[C@@H]3O[C@H](CO)[C@@H](O)[C@H](O)[C@H]3O)[C@@H]2CO)ccc1O`, for which the Potency entry in the assay on C33A, with CASKI, in the assay on Es-2, with HeLa, in the assay with Hek293T and with JEG-3 was “inactive” throughout. In addition, the Potency result in the assay on OV90, with PA-1, in the assay with SKOV3, in the assay on Tov-21-G and in the assay with Tov112D was “inactive” in each case.

`C[C@@H]1O[C@@H](O[C@@H]2[C@@H](O)[C@H](O[C@H]3CC[C@@]4(C)C(CC[C@]5(C)C4CC=C4[C@@H]6CC(C)(C)CC[C@]6(C(=O)O[C@@H]6O[C@H](CO)[C@@H](O)[C@H](O)[C@H]6O)CC[C@]45C)C3(C)C)O[C@H](C(=O)O)[C@H]2O)[C@H](O)[C@H](O)[C@H]1O` (stereo not given in full): the activity change, negative = cytotoxicity with C33A was -0.88% [at 11.6 µM]; in the assay on CASKI it was 17% [at 11.6 µM]; in the assay with Es-2, 6.6% [at 11.6 µM]; in the assay on HeLa, 2.44% [at 11.6 µM]; in the assay with Hek293T it was 5.01% [at 11.6 µM]; in the assay with JEG-3, 4.87% [at 11.6 µM]. Also, the activity change, negative = cytotoxicity was 3.49% [at 11.6 µM] in the assay on OV90, 2.04% [at 11.6 µM] with PA-1, 1.47% [at 11.6 µM] in the assay with Tov-21-G and 5.96% [at 11.6 µM] with Tov112D.

For the molecule `CC(C)=CCC[C@](C)(O[C@@H]1O[C@H](CO)[C@@H](O)[C@H](O)[C@H]1O)[C@H]1CC[C@]2(C)[C@@H]1[C@H](O)CC1[C@@]3(C)CC[C@H](O)C(C)(C)C3[C@@H](O[C@@H]3O[C@H](CO)[C@@H](O)[C@H](O)[C@H]3O[C@@H]3OC[C@@H](O)[C@H](O)[C@H]3O)C[C@]12C` (stereo not given in full), the activity change, negative = cytotoxicity in the assay with C33A was -5.13% [at 11.6 µM]; in the assay with CASKI it was -3.01% [at 11.6 µM]; with Es-2, 3.44% [at 11.6 µM]; in the assay on HeLa, 9.51% [at 11.6 µM]; in the assay with Hek293T it was -2.61% [at 11.6 µM]; in the assay with JEG-3, -16.8% [at 11.6 µM]. The activity change, negative = cytotoxicity in the assay on OV90 was -3.26% [at 11.6 µM]; with PA-1 it was 2.46% [at 11.6 µM]; in the assay with SKOV3, -3.65% [at 11.6 µM]; with Tov-21-G, -2.34% [at 11.6 µM]; with Tov112D it was -2.93% [at 11.6 µM].

In the case of `Cc1cc(C)c(CNC(=O)c2cc(-c3ccc(CN4CCOCC4)cc3)cc3c2cnn3C2CCCC2)c(=O)[nH]1`, the Potency result with C33A, in the assay with CASKI, in the assay with Es-2, in the assay on HeLa, with Hek293T and in the assay with JEG-3 was “inactive” throughout. Moreover, the Potency entry with OV90, in the assay on PA-1, in the assay with Tov-21-G and in the assay with Tov112D was “inactive” throughout.

Take `Cc1noc(=O)c2ccc(NC(=O)C(O)(CC(C)(C)c3cccc4c3OCC4)C(F)(F)F)cc12` (stereo not given): the Potency result in the assay on C33A, with CASKI, with Es-2, in the assay with HeLa, with Hek293T and with JEG-3 was “inactive” throughout. Besides, the Potency entry with OV90, in the assay with PA-1, with SKOV3, in the assay with Tov-21-G and in the assay on Tov112D was “inactive” in each case.

Consider `O=C(O)CCCCCC[C@H]1C(=O)NC(=O)N1CC[C@@H](O)C1CCCCC1`, for which the Potency result with C33A, in the assay on CASKI, with Es-2, with HeLa, in the assay on Hek293T and with JEG-3 was “inactive” in each case. In addition, the Potency result in the assay on OV90, in the assay with PA-1, with Tov-21-G and with Tov112D was “inactive” in each case.

In the case of `CC(=O)OC1CC2C3(C)CCC(OC(=O)CC(=O)O)C(C)(C)C3CCC2(C)C2(C)CCC(C3(C)CCC(=O)O3)C12` (stereo not given), the Potency result in the assay with C33A, with CASKI, in the assay on Es-2, in the assay with HeLa, in the assay with Hek293T and in the assay on JEG-3 was “inactive” each time. In addition, the Potency result in the assay with OV90, in the assay with PA-1, in the assay on Tov-21-G and with Tov112D was “inactive” in each case.

`Cc1cc(NC(=O)Nc2ccc(F)c(F)c2)n(-c2ccccc2)n1`: the Potency result in the assay with C33A, in the assay with CASKI, with Es-2, with HeLa, with Hek293T and in the assay with JEG-3 was “inactive” in each case. In addition, the Potency entry in the assay with OV90, in the assay on PA-1, with Tov-21-G and in the assay on Tov112D was “inactive” throughout.

`OC[C@H]1O[C@@H](O[C@H]2[C@H](OCCc3ccccc3)O[C@H](CO)[C@@H](O)[C@@H]2O)[C@H](O)[C@@H](O)[C@@H]1O`: the Potency entry in the assay with C33A, with CASKI, in the assay on Es-2, in the assay on HeLa, with Hek293T and in the assay with JEG-3 was “inactive” throughout. Also, the Potency result in the assay on OV90, in the assay with SKOV3, in the assay on Tov-21-G and in the assay on Tov112D was “inactive” in each case.
